Sampled rows, rich in hits. Any-hit rate of the full collection: about 2.1%.
Rpn11 block – Rpn11 (human) deubiquitinase inhibition. 360,000 tested, 0.59% active. inhibition, % at 20 µM. human 26S proteasome, Ub4-pepOG fluorescence polarization; 20S core pre-blocked with epoxomicin. O00487;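 active means inhibition at 20 µM, scaled to each plate's controls, above about 33%, limit read from the data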
Myeloid diff 2 – promotes myeloid progenitor differentiation; ER-HoxA9 myeloid progenitors, lysozyme-GFP differentiation, flow cytometry; 360,000 tested, 1% active; calls only at 10 µM; AID 624256;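 active means normalized GFP-positive differentiation at or above the plate's own cutoff, the solvent-only control mean plus 3 SD; inconclusive means no clear call, values can overlap the other calls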;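 further: cells exposed to compound for four days before flow analysis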
TPT1 inhibitor – C. albicans TPT1 enzyme inhibition; 300,000 tested, 0.81% active; recombinant caTPT1, FP RNA substrate dephosphorylation; inhibition, % at 5 µM; AID 1962;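 active means inhibition above the mean of all tested compounds plus 3 SD, set per screening campaign, cut at about 24% in these data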;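 further: plate controls were DMSO alone for no effect and ferristatin control at 100 nM for full effect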
HNF4A DNA FP – change in binding of human HNF4 alpha to DNA; P41235; HNF4a-FITC DNA binding, fluorescence polarization, 1 h; activity change, % at 10 µM; 360,000 tested, 0.3% active; AID 1224865; in the data active means activity change above about 30%, passing the limit was not always enough
Target sequence (P41235 whole entry, looked up): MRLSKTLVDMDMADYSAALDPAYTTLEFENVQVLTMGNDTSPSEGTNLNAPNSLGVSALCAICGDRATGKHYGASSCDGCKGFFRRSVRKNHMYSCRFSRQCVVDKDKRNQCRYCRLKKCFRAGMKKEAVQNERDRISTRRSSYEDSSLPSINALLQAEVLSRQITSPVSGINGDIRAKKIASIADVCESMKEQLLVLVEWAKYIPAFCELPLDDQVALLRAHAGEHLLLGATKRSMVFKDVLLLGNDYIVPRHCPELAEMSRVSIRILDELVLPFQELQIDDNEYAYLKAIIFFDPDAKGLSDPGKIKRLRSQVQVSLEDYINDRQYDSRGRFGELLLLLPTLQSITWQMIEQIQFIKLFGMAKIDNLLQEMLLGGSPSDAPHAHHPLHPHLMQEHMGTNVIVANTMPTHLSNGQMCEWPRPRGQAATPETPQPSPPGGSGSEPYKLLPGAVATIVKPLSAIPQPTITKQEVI
Numbers without * were called inactive; i = inactive; ? = inconclusive; / = not tested or not shown; + = active, no number.

SMILES	Rpn11 block	Myeloid diff 2	TPT1 inhibitor	HNF4A DNA FP
Cc1ccnc(Nc2cccnc2)n1	-6	i	/	0
CC1(C(=O)NCCc2ccccc2)Cc2c(-c3cccc(C(F)(F)F)c3)ccnc2O1 (configuration not stated)	-3	i	/	0
CCCCNC(=O)C(C)N(CCN(C)C)C(=O)CCCN1C(=O)NC(c2ccc([N+](=O)[O-])cc2)C(C(=O)OCc2ccccc2)=C1C (configuration not stated)	4	+	/	5
Cc1ccc(C(O)P(=O)(OCc2ccccc2)c2ccc(N(C)C)cc2)cc1 (configuration not stated)	-3	i	-2	1
O=C(/C=C/c1ccco1)Nc1nnc(-c2ccco2)s1	6	+	-3	-3
COC(=O)c1cc2ccsc2n1CC(=O)N1CCCc2ccccc21	-6	i	3	6
CNc1ncnc2c1ncn2[C@H]1CN(Cc2cccc3ccccc23)C[C@@H](CO)O1	5	i	/	-2
Cc1ccc2c(c1)NC(=O)C(CC(=O)NCCCN1CCCCC1)O2 (configuration not stated)	0	i	-2	-1
Cc1cc(O)cc2c1O[C@@](C)(CCC[C@@H](C)CCC[C@@H](C)CCCC(C)C)CC2	-6	i	-5	5
CC(=O)Nc1cccc(-c2ccnc3c2CC(C)(C(=O)NCc2cccc(Cl)c2)O3)c1 (configuration not stated)	1	i	/	1
CC1CC2(CCCCC2)Nc2ccc3ccccc3c21 (configuration not stated)	8	+	5	1
CCCCn1c(N)c(N(CC(C)C)C(=O)c2ccc([N+](=O)[O-])o2)c(=O)[nH]c1=O	1	i	/	-2
CCc1ccc(OCC(=O)Nc2cccc3c2CCCC3)cc1	-2	i	4	5
O=C1c2cc(CO)cc(O)c2C(=O)c2c(O[C@@H]3OC(CO)[C@@H](O)[C@@H](O)[C@@H]3O)cccc21 (some centres not stated)	1	i	-1	0
COc1ccccc1OC(=O)CCc1nc2ccccc2s1	18	+	1	-15
O=C(Nc1ccc(F)cc1)C(CCc1ccccc1)N1CCN(c2cccc(C(F)(F)F)n2)CC1 (configuration not stated)	/	i	/	1
Clc1cccc(Cl)c1C[n+]1cccc2ccccc21	28	?	3	4
O=C(CCc1ccccc1)NC(c1cccs1)c1cc(Cl)c2cccnc2c1O (configuration not stated)	16	?	/	0
O=C(O)c1nnn(-c2cccc(C(F)(F)F)c2)c1-c1ccccc1	-8	i	-2	0
COc1cccc(N(CC(=O)NC2CCCC2)C(=O)CCC(=O)Nc2cc(C)on2)c1	2	+	1	-3
Cc1ccc2c(c1)CCCN2CC(=O)Nc1cc(S(=O)(=O)N2CCCC2)ccc1Cl	30	+	/	12
O=C(CSc1ccccc1F)NCC(c1ccco1)N1CCCCC1 (configuration not stated)	5	i	/	-2
Cc1cccc(C#CC2=CC(=O)CC(C)(C)C2)c1	5	i	/	1
COc1ccc(Br)cc1CN(C)CC(=O)NCc1ccc(F)cc1	8	+	4	-2
Cc1ccc(NC(=S)NC2CCN(Cc3ccccc3)CC2)cc1C	-6	+	2	2
SMILES	Rpn11 block	Myeloid diff 2	TPT1 inhibitor	HNF4A DNA FP
O=S(=O)(c1ccc(F)cc1)N1CCN(CC(O)COCC2CCCO2)CC1 (configuration not stated)	2	i	/	1
CC[C@H]1c2[nH]c3ccccc3c2C[C@@H]2C(=O)N(c3ccc(F)cc3)C(=O)N21	-3	+	1	1
CC1(C)CC(N2CCCCC2)=CC(=[N+]2CCCCC2)C1	15	+	1	0
CN1CCC(C(=O)C(=O)O)C1=O (configuration not stated)	-2	i	/	1
CC1Sc2ccc(S(=O)(=O)N3CCC(C(=O)Nc4ccc(Cl)cc4)CC3)cc2NC1=O (configuration not stated)	/	i	14	41*
CSc1ccccc1NC(=O)COc1nsnc1N1CCOCC1	2	+	2	2
COc1cccc(NC(=O)CN(C)C(=O)CCNC(=O)c2ccccc2OC)c1	1	+	/	0
Cc1ccc(S(=O)(=O)N2[C@@H](c3ccc(Cl)cc3)C(C(=O)O)=C[C@H]2CC2CCCC2)cc1	10	+	/	-2
O=C(O)c1cccc(-n2c(/C=C/c3ccccc3)nc3ccccc3c2=O)c1	-7	i	-2	-2
CC(C)C(NS(=O)(=O)c1c(Cl)cccc1Cl)C(=O)OCC(=O)c1c[nH]c2ccccc12 (configuration not stated)	18	+	9	-1
O=C(NCC1CCCO1)c1ccccc1-c1nc(-c2ccc(Cl)cc2)no1 (configuration not stated)	-1	+	-1	2
